We go through 45 molecules from paper PMC4336329 (PLoS ONE, 2015).

About 14,000 (4.5%) of roughly 310,000 compounds showed an effect of 50% or more. Effects have a minus sign here. The sample holds strong results, similar compounds and a random draw of the others, so the mix is not that of the screen.
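Also: peak tail current of the secondary pulse compared with the same well before compound.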

The target in the assay is human ether-à-go-go-related gene (hERG) potassium channel (human, UniProt Q12809). Description: primary screen, population patch clamp on CHO cells stably expressing hERG; higher = less effect of the substance.
human ether-à-go-go-related gene (hERG) potassium channel, sequence (Q12809 whole entry, looked up): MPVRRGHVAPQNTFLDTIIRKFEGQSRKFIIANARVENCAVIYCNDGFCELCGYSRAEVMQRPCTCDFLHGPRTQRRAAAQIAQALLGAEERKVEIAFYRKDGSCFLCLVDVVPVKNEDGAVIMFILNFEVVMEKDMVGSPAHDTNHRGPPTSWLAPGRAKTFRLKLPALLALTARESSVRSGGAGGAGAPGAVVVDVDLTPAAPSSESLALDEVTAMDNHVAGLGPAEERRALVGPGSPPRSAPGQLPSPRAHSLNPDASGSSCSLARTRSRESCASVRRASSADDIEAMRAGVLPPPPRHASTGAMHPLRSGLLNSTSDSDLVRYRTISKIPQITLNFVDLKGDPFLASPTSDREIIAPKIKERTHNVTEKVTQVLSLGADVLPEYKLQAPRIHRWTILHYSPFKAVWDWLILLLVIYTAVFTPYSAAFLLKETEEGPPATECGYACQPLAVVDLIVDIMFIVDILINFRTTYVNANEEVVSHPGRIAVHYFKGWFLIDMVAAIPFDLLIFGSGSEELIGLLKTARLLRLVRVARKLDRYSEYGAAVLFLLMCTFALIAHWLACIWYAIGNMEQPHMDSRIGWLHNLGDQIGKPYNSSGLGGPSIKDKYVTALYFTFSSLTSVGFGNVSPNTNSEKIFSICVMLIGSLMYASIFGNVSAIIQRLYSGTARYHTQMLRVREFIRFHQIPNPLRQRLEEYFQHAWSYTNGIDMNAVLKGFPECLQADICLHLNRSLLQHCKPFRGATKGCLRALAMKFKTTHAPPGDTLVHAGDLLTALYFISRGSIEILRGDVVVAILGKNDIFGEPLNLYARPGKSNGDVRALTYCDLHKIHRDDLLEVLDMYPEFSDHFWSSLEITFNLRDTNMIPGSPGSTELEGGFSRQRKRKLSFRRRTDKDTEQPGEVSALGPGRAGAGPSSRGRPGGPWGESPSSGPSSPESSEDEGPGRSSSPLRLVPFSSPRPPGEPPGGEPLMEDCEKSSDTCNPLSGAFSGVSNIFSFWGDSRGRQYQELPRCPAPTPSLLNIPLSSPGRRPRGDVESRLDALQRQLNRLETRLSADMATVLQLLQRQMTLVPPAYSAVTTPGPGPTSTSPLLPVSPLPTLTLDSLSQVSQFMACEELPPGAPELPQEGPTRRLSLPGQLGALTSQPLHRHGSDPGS
For the molecule `O=C(CCCn1c(SCC(=O)NCC2CCCO2)nc2ccccc2c1=O)NCC1CCCO1` (stereo not drawn), the “hERG current change (%, negative = inhibition) at 10uM” value was -5.18%.
As to `O=C(CSc1nc2ccccc2s1)NCC1CCCO1` (stereo not drawn), the “hERG current change (%, negative = inhibition) at 10uM” value was found to be 7.82%.
As for `O=C(O)CN1C(=O)CSc2ccccc21`, the “hERG current change (%, negative = inhibition) at 10uM” value amounted to -30.6%.
Next, `CN1CC(=O)NC1=NC(=O)C12CC3CC(CC(C3)C1)C2`: -8.73%; `N#C/C(=C\c1ccc(-c2ccc(C(=O)O)cc2)o1)C(=O)Nc1ccc(F)cc1`: 25.6%; `CCC(C)c1ccc(S(=O)(=O)N2CCN(c3ccccn3)CC2)cc1` (stereo not drawn): 24.6%.
As for `COc1ccc(N2C(=O)c3ccc(NC(C)=O)cc3C2=O)cc1`, the “hERG current change (%, negative = inhibition) at 10uM” value turned out to be 20.2%.
Next, `CN1CCc2c(n(CC(O)CNCc3ccccc3)c3ccccc23)C1=O.Cl` (stereo not drawn): -52.8%; `CCOC(=O)Cc1cc(=O)n(-c2nc3ccccc3s2)[nH]1`: 5.12%; `O=C(COC(=O)C1(c2ccccc2F)CCCC1)NCc1ccc2c(c1)OCO2`: -6.33%.
Take `Cc1ccccc1CCNC(=O)C1CCCN(c2cnccn2)C1` (stereo not drawn): the “hERG current change (%, negative = inhibition) at 10uM” value was found to be -0.76%.
Next, `O=C(c1ccc(Cl)cc1)N1CCN(CCOc2ccccc2)CC1`: -60.1%.
Next, `CC(=O)Oc1ccc(C(=O)Nc2cccc3c2CCCC3)cc1`: 10.4%; `O=C(NCCCN1CCOCC1)c1onc(CSc2ccccc2)c1C(=O)NCCCN1CCOCC1`: 4.97%.
The same measure for `O=C(NCc1ccccc1)C1C(=O)N(Cc2ccccc2)C(=O)C1C1(O)CCCC1` (stereo not drawn): 2.87%; for `O=S(=O)(c1ccc2c(c1)CCN2)N1CCCC1`: -1.58%.
`c1ccc(CCNc2ncnc3c2cnn3-c2ccccc2)cc1`: the “hERG current change (%, negative = inhibition) at 10uM” value is on record as -40.5%.
The same measure for `Cn1c(-c2ccc(F)cc2)cnc1NCc1cc2c(cc1[N+](=O)[O-])OCO2.O=C(O)C(=O)O`: -57.8%; for `COC(=O)C(C)Sc1nc2c(c(=O)[nH]c(=O)n2C)n1CCCc1ccccc1` (stereo not drawn): -72.2%.
The same measure for `COc1cc(OC)c(C(=O)NNC(=S)NC2CCCCC2)cc1OC`: 16.6%.
With `O=C(CN1CCCN(S(=O)(=O)c2ccc(Br)s2)CC1)Nc1ccc(Cl)cc1`, the “hERG current change (%, negative = inhibition) at 10uM” value amounted to -28.7%.
In the case of `O=C(NCCn1cccn1)c1ccc(OC2CCN(CCc3ccccc3)CC2)cc1`, the “hERG current change (%, negative = inhibition) at 10uM” value is given as -41.3%.
Next, `O=C(CSc1ccccc1)N[C@@H](Cc1ccccc1)C(=O)O`: 13.7%.
As for `O=C(NCC(c1cccs1)N1CCc2ccccc21)c1ccccc1` (stereo not drawn), the “hERG current change (%, negative = inhibition) at 10uM” value is 15.3%.
The same measure for `CCOC(=O)c1cccc(NC(=O)CNC(=O)C2CCCCC2)c1`: -3.8%; for `O=C1Nc2cc(C(=O)NCCN3CCCCCC3)ccc2S/C1=C\c1ccccc1`: -43.9%; for `COc1cccc(/C=C2\SC(=S)N(CC(=O)N(C)C3CCS(=O)(=O)C3)C2=O)c1` (stereo not drawn): 1.18%.
Turning to `CCn1c(CN2CCCCCC2=O)nnc1SCc1cnc(-c2ccccc2)s1`, the “hERG current change (%, negative = inhibition) at 10uM” value is recorded as -19.3%.
As to `COc1ccc(C(=O)/C(=C\c2ccco2)N2C=CC=CC2=C(C#N)C#N)cc1`, the “hERG current change (%, negative = inhibition) at 10uM” value is given as -72%.
The same measure for `CCc1ccc(CN(C)C(C)C(=O)NCc2ccccc2)cc1` (stereo not drawn): -23.5%; for `Cc1ccc(N(Cc2ccccc2)C(=O)c2ccc(C)c(S(=O)(=O)N3CCOCC3)c2)cc1`: -18%.
`CCc1n[nH]c(=S)n1N=C1CCC(C)CC1` (stereo not drawn): the “hERG current change (%, negative = inhibition) at 10uM” value is 19.1%.
For `O=C(Cn1ncc2c([nH]c3ccccc32)c1=O)NCCc1ccccc1`, the “hERG current change (%, negative = inhibition) at 10uM” value is given as 3.06%.
The same measure for `CNCc1ccc(OCc2ccccc2)c(OC)c1`: 0.71%; for `COCCNC(=O)c1cc(-c2ccncc2)nc2ccc(S(=O)(=O)N3CCOCC3)cc12`: -32.3%.
Take `Cc1ccc(-n2nc(C(=O)O)cc2-c2ccc(Cl)cc2)cc1`: the “hERG current change (%, negative = inhibition) at 10uM” value turned out to be 24.9%.
The same measure for `COc1ccc(N(CC(=O)Nc2cc(C)on2)S(=O)(=O)c2ccc(Cl)cc2)cc1`: 9.89%.
Next, `O=C(c1ccc2c(c1)OCCO2)C1CCN(C(=O)c2ccc(F)cc2)CC1`: -13%; `O=C(NCCc1ccccc1)C1CCN(S(=O)(=O)N2CCCCC2)CC1`: 2.19%; `O=C(OCc1ccc([N+](=O)[O-])cc1)C1CC(=O)N(c2ccccc2)C1` (stereo not drawn): -69.1%.
The same measure for `CCCn1c(N)c(N(CCOC)C(=O)c2cc(C)cc(C)c2)c(=O)[nH]c1=O`: 16.4%; for `COc1ccccc1-n1cnc2cc(C(=O)NC3CCCC3)ccc21`: -65.5%.
Consider `O=C(CSc1ccccc1)Nc1cc(Cl)ccc1Oc1ccccc1`, for which the “hERG current change (%, negative = inhibition) at 10uM” value was -9.05%.
With `Cc1ccccc1S(=O)(=O)Cc1ccc(C(=O)NCCN2CCCCC2C)o1` (stereo not drawn), the “hERG current change (%, negative = inhibition) at 10uM” value was -39.3%.
Next, `CCCCCCCC(=O)NNC(=O)c1ccc([N+](=O)[O-])cc1`: -20.6%.
